Assay results published in the supplement of paper PMC10127200.
Structures can show the parent of a compound that is named as a salt.

What was measured:
Assay in all cases: Euclidean distance of Cell Painting phenotypic profile (signed KS, 77 features) to DMSO centroid (dimensionless distance); 5 or 10 uM (library dependent); higher = stronger phenotypic change vs DMSO (phenoactivity)
Conditions in all cases: 48 h
[1] = system: 786-O
How it was run: (§1)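 Five cancer lines, together with a healthy fibroblast line, received library compounds for 48 h at a library-dependent 10 or 5 uM and 0.1% DMSO final. Harmony then derived 77 features from confocal 20X images (9 fields/well) of the stained cells, scoring each as a signed Kolmogorov-Smirnov statistic against same-plate vehicle wells. After plate-position correction, correlation weighting and replicate averaging at the top dose, phenoactivity was taken as each profile's Euclidean distance to the median vehicle profile.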

[2] = system: A549
How it was run: as §1

[3] = system: DU145
How it was run: as §1

[4] = system: FB
How it was run: as §1

[5] = system: HEPG2
How it was run: as §1

[6] = system: OVCAR4
How it was run: as §1

Row | Structure (SMILES) | Euclidean distance [1] | Euclidean distance [2] | Euclidean distance [3] | Euclidean distance [4] | Euclidean distance [5] | Euclidean distance [6]
1 | CC(=O)S[C@@H]1CC2=CC(=O)CC[C@]2(C)[C@H]2CC[C@@]3(C)[C@@H](CC[C@@]34CCC(=O)O4)[C@H]12 [Spironolactone] | 0.955 | 0.839 | 1.3 | 1.04 | 0.705 | 0.776
2 | CCC(C)(C)C(=O)O[C@H]1C[C@@H](C)C=C2C=C[C@H](C)[C@H](CC[C@@H]3C[C@@H](O)CC(=O)O3)[C@H]21 [Simvastatin] | 1.35 | 0.686 | 1.1 | 1.4 | 1.9 | 1.18
3 | Cc1cc(=O)oc2cc(O)ccc12 [4-Methylumbelliferone (4-MU)] | 0.739 | 0.856 | 0.979 | 0.746 | 0.603 | 0.95
4 | CN(C)CCCN1c2ccccc2Sc2ccccc21 [Promazine hydrochloride] | 1.46 | 0.965 | 2.09 | 1.9 | 2.01 | 1.58
5 | CCN(Cc1ccncc1)C(=O)C(CO)c1ccccc1 (centres undefined) [Tropicamide] | 1.11 | 1.27 | 1.8 | 1.01 | 0.684 | 1.3
6 | Cc1nc(=O)c2cc(CN(C)c3ccc(C(=O)N[C@@H](CCC(=O)O)C(=O)O)s3)ccc2[nH]1 [Raltitrexed] | 1.96 | 2.87 | 0.703 | 0.633 | 2.39 | 2.76
7 | C[C@@H](Oc1cc(-n2cnc3ccc(CN4CCN(C)CC4)cc32)sc1C(N)=O)c1ccccc1C(F)(F)F | 3.44 | 3.82 | 4.26 | 3.6 | 3.95 | 2.85
8 | CCCCOc1cc(C(=O)NCCN(CC)CC)c2ccccc2n1 [Dibucaine HCl] | 1.45 | 1.68 | 1.23 | 1.07 | 1.52 | 1.07
9 | N=C(N)NC(=O)c1nc(Cl)c(N)nc1N [Amiloride HCl] | 1.05 | 0.988 | 0.844 | 0.922 | 1.33 | 0.94
10 | c1ccc(-c2nn3c(c2-c2ccnc4cc(OCCN5CCOCC5)ccc24)CCC3)nc1 | 1.44 | 0.959 | 1.42 | 1.75 | 1.45 | 0.876
11 | CCC[C@@H]1C[C@@H](C(=O)N[C@@H]([C@H]2O[C@H](SC)[C@H](O)[C@@H](O)[C@H]2O)[C@@H](C)O)N(C)C1 [Lincomycin Hydrochloride Monohydrate] | 0.425 | 0.311 | 0.923 | 0.981 | 0.275 | 1.41
12 | CC(CN(C)C)CN1c2ccccc2Sc2ccccc21 (centres undefined) [Alimemazine Tartrate] | 1.33 | 1.55 | 1.73 | 2.43 | 2.13 | 1.33
13 | CN1CCN(CCOc2cc(OC3CCOCC3)c3c(Nc4c(Cl)ccc5c4OCO5)ncnc3c2)CC1 [Saracatinib (AZD0530)] | 3.22 | 3.83 | 1.78 | 3.97 | 1.98 | 3.34
14 | CN(C)CCOC(c1ccc(Cl)cc1)c1ccccn1 (centres undefined) [CarbinoxaMine Maleate] | 1.32 | 0.778 | 1.98 | 1.44 | 0.691 | 0.935
15 | NS(=O)(=O)c1cc2c(cc1Cl)N=CNS2(=O)=O [Chlorothiazide] | 1.21 | 0.957 | 1.22 | 1.35 | 0.662 | 0.734
16 | CCNC(=O)c1[nH]nc(-c2cc(Cl)c(O)cc2O)c1-c1ccc(OC)cc1 | 2.94 | 3.74 | 2.8 | 3.65 | 3.19 | 2.79
17 | Nc1ccc(S(=O)(=O)Nc2ncccn2)cc1 [Sodium sulfadiazine] | 1.29 | 0.966 | 1.5 | 1.52 | 0.727 | 1.12
18 | Cc1ncc([N+](=O)[O-])n1CCOC(=O)c1ccccc1 [Metronidazole Benzoate] | 0.984 | 1.41 | 0.885 | 1.58 | 0.486 | 0.922
19 | Nc1nc(=O)[nH]cc1F [Flucytosine] | 1.25 | 1.12 | 0.998 | 1.16 | 0.392 | 0.975
20 | Cc1cn(-c2cc(NC(=O)c3ccc(C)c(Nc4nccc(-c5cccnc5)n4)c3)cc(C(F)(F)F)c2)cn1 [Nilotinib hydrochloride] | 2.28 | 4.11 | 3.01 | 1.85 | 3.37 | 3.14
21 | CN1CCN(CCCN2c3ccccc3Sc3ccc(Cl)cc32)CC1 [Prochlorperazine dimaleate salt] | 1.84 | 2.24 | 1.63 | 2.19 | 2.85 | 1.67
22 | CCCN[C@H]1CCc2nc(N)sc2C1 [Pramipexole] | 1.54 | 0.915 | 1.04 | 0.837 | 0.869 | 1.19
23 | Cc1ccc(C(=O)c2ccc(CC(=O)O)n2C)cc1 [Tolmetin] | 1.07 | 0.65 | 0.844 | 1.14 | 0.964 | 0.922
24 | CCOc1cc(N)c(Cl)cc1C(=O)NCC1CN(Cc2ccc(F)cc2)CCO1 (centres undefined) [Mosapride] | 1.2 | 0.542 | 0.858 | 1.33 | 0.651 | 1.09
